Compound activity from PubChem BioAssay.
The list is not random: actives were taken first. Their share in the collection is about 18%.
DT40 TDP1 CPT: DT40-hTDP1 cell growth loss with CPT; chicken DT40 Tdp1-/-;hTDP1 cells + 20 nM CPT, ATP luminescence, 48 h; Potency, µM (top dose mostly 46.2 µM), for the others: at the top dose activity change, negative = growth inhibition, most hits filed as inhibitors; 420,000 compounds, 12% hits; note: potency is the fitted concentration of half-maximal effect; nearly all actives have a fitted effect of over 55% in size
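Cell growth measured by CellTiter-Glo luminescence after a minimum 48 h, 37 C compound exposure with 20 nM CPT in Tdp1-knockout DT40 cells stably expressing hTDP1, seeded 400/well; qHTS titration format.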
Six1-Eya2 blk: Six1/Eya2 interaction inhibition; 360,000 compounds, 0.56% hits; AlphaScreen GST-Six1/His-Eya2 binding, biochemical; hits give low values; Q15475+O00167; AID 651725; activity change, % (concentration not given with the values); in the data active = activity change below about -65%; inconclusive = mostly about -30% to -63%
Target sequence (O00167 whole entry, looked up): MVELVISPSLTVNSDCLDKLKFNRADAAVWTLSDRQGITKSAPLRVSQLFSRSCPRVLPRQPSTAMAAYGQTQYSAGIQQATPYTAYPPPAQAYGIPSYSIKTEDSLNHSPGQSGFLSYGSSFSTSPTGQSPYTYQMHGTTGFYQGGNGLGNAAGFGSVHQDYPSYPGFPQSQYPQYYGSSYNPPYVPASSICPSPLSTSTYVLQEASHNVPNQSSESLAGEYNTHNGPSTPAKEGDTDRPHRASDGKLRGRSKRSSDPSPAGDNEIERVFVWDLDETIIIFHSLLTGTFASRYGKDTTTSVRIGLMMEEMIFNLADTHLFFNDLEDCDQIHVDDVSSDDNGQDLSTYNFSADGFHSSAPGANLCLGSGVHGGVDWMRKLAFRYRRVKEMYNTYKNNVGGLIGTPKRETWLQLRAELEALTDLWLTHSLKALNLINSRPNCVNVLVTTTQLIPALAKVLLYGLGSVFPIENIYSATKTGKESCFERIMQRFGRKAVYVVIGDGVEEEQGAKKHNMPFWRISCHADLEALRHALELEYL
Target sequence (Q15475 whole entry, looked up): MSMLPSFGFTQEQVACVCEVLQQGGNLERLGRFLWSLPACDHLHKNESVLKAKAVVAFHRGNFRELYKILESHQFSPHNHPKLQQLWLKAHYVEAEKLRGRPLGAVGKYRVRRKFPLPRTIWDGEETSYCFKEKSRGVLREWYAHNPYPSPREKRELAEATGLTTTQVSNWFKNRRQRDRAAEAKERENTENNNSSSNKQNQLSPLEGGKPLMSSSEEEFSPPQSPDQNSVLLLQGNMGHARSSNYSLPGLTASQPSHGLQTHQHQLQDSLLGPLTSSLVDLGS
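AlphaScreen luminescence read after one hour at 37 °C in darkness. Pin-transferred compounds met GST-Six1 and His-Eya2 protein (5X stock 250 nM/500 nM) plus glutathione donor and Ni-chelate acceptor beads (5X, 50 ug/mL).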
TDP1 inh: TDP1 (human) enzyme inhibition; recombinant TDP1, AlphaScreen DNA substrate cleavage; 350,000 compounds, 0.28% hits; Q9NUW8; AID 485290; Potency, µM (doses to about 130 µM), without a hit: at the top dose activity change, negative = inhibition, most hits filed as inhibitors; note: potency is the fitted concentration of half-maximal effect; nearly all actives have a fitted effect of over 40% in size
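Signal: AlphaScreen proximity between streptavidin donor and anti-FITC acceptor beads on intact substrate. Reaction: Tdp1 1 nM, substrate 15 nM final, 5 min RT after 15 min compound preincubation.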
IL1B secr inh: inhibitors of inflammasome signaling (IL-1 beta secretion) | THP-1 LPS/ATP IL-1B secretion, AlphaLISA, 16 h; hits give low values | activity change, % at 57.5 µM | 360,000 compounds, 4.7% hits | AID 743279; in the data active = activity change below about -50%; inconclusive = mostly about -30% to -49%
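THP-1 cells pretreated 1 hr with compounds (up to 57.5 uM final), then stimulated with LPS (250 ng/mL final) plus ATP (1.25 mM final); secreted IL-1B measured by AlphaLISA after 16 hr, decreased signal indicating inhibition.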
DT40 TDP1 no CPT: qHTS for Inhibitors of human tyrosyl-DNA phosphodiesterase 1 (TDP1): qHTS in cells in absence of CPT. DT40 Tdp1-/- hTDP1 cells, no CPT, ATP luminescence, 48 h. Potency, µM (series often up to 46.2 µM), for inactives: at the top dose activity change, negative = growth inhibition, usual class: inhibitors. 420,000 compounds, 15% hits. AID 686978, 2013; note: potency is the fitted concentration of half-maximal effect; nearly all actives have a fitted effect of over 55% in size
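Growth of hTDP1-complemented DT40 Tdp1-knockout cells is measured by ATP luminescence after at least 48 hr compound exposure at 37 °C, with DMSO substituting for the 20 nM CPT used in the parallel screen.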
CtBP-E1A blk: blocks the CtBP interaction with E1A. activity change, % (test concentration not listed). AID 651724. 340,000 compounds, 0.49% hits. AlphaScreen GST-E1A/His-CtBP binding, 1536-well; hits give low values; in the data active = activity change below about -65%; inconclusive = mostly about -30% to -63%
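Protein mix (5X: 125 nM each GST-E1A, His-CtBP) was incubated with pinned compound 2 h at 37 deg C in dark, in 50 mM Tris pH 8.0 buffer with 300 mM NaCl. Glutathione donor and nickel acceptor beads followed; AlphaScreen signal read after 1 h.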
Numbers without * were called inactive; ? = inconclusive; . = no result shown; ! = a repeat was not active; [ ] = another dose, or the depositor's remark. Unless noted, calls come from the whole dose curve; as a rule, active = well fitted curve in the direction sought with a large enough effect; inconclusive = small, poorly fitted or top-dose-only effect, or another doubt; inactive = no such curve, though single readings can be large; an effect the other way counts as inactive or inconclusive. % is set by controls: 0 for no effect and ±100 for the full control effect.

SMILES | DT40 TDP1 CPT | Six1-Eya2 blk | TDP1 inh | IL1B secr inh | DT40 TDP1 no CPT | CtBP-E1A blk
COc1ccc(-c2nc(NC(=O)c3cc(C(C)(C)C)nn3C)sc2C)cc1 | ? | -2 | 4% | -24 | 21µM* | -16
Cc1ccc(Cl)cc1N1CCN(C(=O)Cc2c(C(=O)O)[nH]c3ccc(Cl)cc23)CC1 | -3% | -6 | 3% | 44 | 1% | -4
CC1CC2OC2CC1COC(=O)C1CC2OC2CC1C (configuration not stated) | 16µM* | 3 | . | 17 | ? | -10
CC1(c2nc3ccccc3[nH]2)CCCC2=Nc3ccccc3CN21 (configuration not stated) | ? | 2 | . | -14 | 18µM* | 1
c1cc2cc(-c3c(-c4ccc5c(c4)OCO5)noc3-c3ccsc3)ccc2[nH]1 | ? | -10 | . | -57* | 3.2µM*! | -6
Cc1ccc2ccc(C(Nc3ccccn3)c3ccccc3)c(O)c2n1 (configuration not stated) | 23µM* | -2 | 8% | 63 | 18µM* | -5
CN(C(=O)c1cccc(NC(=O)Cc2cccc(NC(=O)C3CCN(C(=O)C4CCC4)CC3)c2)c1)C1CC1 | 18% | -5 | . | 6 | -13% | 6
Cc1cc(=O)n2nc(N3CCCC(C(=O)NCc4ccccc4Br)C3)sc2n1 (configuration not stated) | 14% | -5 | 1% | 6 | 1% | 0
COc1ccc(Cn2c(=O)[nH]c3cc(C(=O)Nc4ccc(N5CCN(C)CC5)cc4)ccc32)cc1 | ? | 0 | -3% | -59* | ? | -16
COc1ccc(C(CCN2CCN(c3ccccc3)CC2)c2c(O)cc(OC)cc2OC)cc1 (configuration not stated) | 16µM* | ? | 20% | -7 | 21µM* | -29
CCS(=O)(=O)N1Cc2ccccc2CC1C(=O)NCCc1ccccc1 (configuration not stated) | 14% | -4 | . | 13 | -1% | 11
COCCn1c(SCC(=O)Nc2ccc(C(F)(F)F)cc2)nc2c([nH]c3ccccc32)c1=O | ? | . | 2% | . | ? | .
O=C(Nc1ccc(C(=O)O)cc1)/C(=C\C=C\c1ccccc1)NC(=O)c1ccc(Br)cc1 | 30% | -4 | 0% | -25 | 12% | -9
CCOC(=O)Nc1cccnc1Sc1ccc(Cl)cc1 | -23% | 18 | . | -9 | -26% | 1
Cc1cc(C)c(C)c(S(=O)(=O)NCC(=O)Nc2ccccc2F)c1C | -2% | -2 | 5% | -11 | 2% | 4
COc1ccc2c(c1)CCC1C2=NN(/C(C)=C\C(C)=O)C1c1ccc(F)cc1 (configuration not stated) | 18µM* | -2 | -5% | 6 | ? | .
CCN(CC)S(=O)(=O)c1ccc2c(c1)N(CC(=O)N1CCN(c3cccc(C(F)(F)F)c3)CC1)C(=O)CO2 | ? | . | -1% | . | 21µM* | .
Cc1ccc(-c2cc(=O)c3cc(C)ccc3[nH]2)cc1 | 5.2µM* | 2 | 1%[234 µM] | 57 | 3.7µM* | 0
O=C(NCc1ccc(F)cc1)C(c1ccccc1)N(C(=O)c1csnn1)c1ccccc1 (configuration not stated) | ? | -2 | 0% | -5 | ? | 14
Cc1ccc(S(=O)(=O)N(CC(=O)NCc2ccco2)C2CCCCC2)cc1 | ? | -2 | -10% | 3 | -22% | 8
O=C(COc1ccccc1[N+](=O)[O-])Nc1cccc(Cl)c1N1CCOCC1 | 16µM* | -10 | 4% | 14 | 15µM* | -2
Cc1ccccc1Cn1c(=O)n(CC2CCC(C(=O)N3CCC(C)CC3)CC2)c(=O)c2sccc21 (configuration not stated) | 23µM* | . | 6% | . | 16µM* | .
COc1ccc(C(C)=O)cc1CSc1nc(NCCc2ccccc2)c2ccccc2n1 | 18µM* | . | 0% | . | 10µM* | .
CCCCCn1c(NC(=O)c2ccco2)c(S(=O)(=O)c2ccc(C)cc2)c2nc3ccccc3nc21 | 21µM* | -2 | 4% | -7 | 18µM* | 17
CCc1ccc(NC(=O)C(=O)NCC(c2cccnc2)N2CCN(Cc3ccccc3)CC2)cc1 (configuration not stated) | 12µM* | . | -5% | . | 8.2µM* | .
SMILES | DT40 TDP1 CPT | Six1-Eya2 blk | TDP1 inh | IL1B secr inh | DT40 TDP1 no CPT | CtBP-E1A blk
CN(C)CCCN(Cc1cc2cc3c(cc2[nH]c1=O)OCO3)C(=S)Nc1cccc(Cl)c1 | ? | -1 | -7% | -102* | 29µM* | 1
CC(=O)/C=C/c1ccc2c(c1)S(=O)(=O)N(C1CCCC1)[C@H]2CC(C)=O | 16µM* | . | . | . | 7.1µM* | .
Cc1ccc(OCC(=O)Nc2ccc3c4c(cccc24)CC3)c(C)c1 | -27% | 21 | -4% | -10 | ? | -4
FC(F)(F)c1cc(-c2ccccc2)nc(-n2cc(Cl)cn2)n1 | ? | 20 | -4% | ? | ? | .
O=C(Nc1cnc2ccccn2c1=O)c1ccc(F)cc1 | 2% | 2 | -3% | -13 | -5% | -2
COC(=O)c1ccccc1NC(=O)CSc1nc(=O)cc(N)n1-c1ccccc1 | 8% | . | . | . | -18% | .
O=C(N1CCN(c2ccccn2)CC1)N1c2ccccc2Sc2ccccc21 | 0.73µM* | -18 | 7% | 34 | 0.92µM* | -15
CCCCNC(=O)c1cc(-c2ccc(F)cc2)on1 | 13µM* | 18 | 4%[56.1 µM] | 42 | ? | 10
CS(=O)(=O)c1ccc(-c2cccc(NC(=O)c3ccco3)c2)nn1 | ? | -14 | 1% | -8 | 18µM* | -10
COc1ccc(C2CC(=O)N(CC(=O)Nc3cc(C)ccc3C)c3ccccc3S2)cc1 (configuration not stated) | . | . | -3% | . | . | .
COc1ccc(C2c3c(nc(CCCc4ccccc4)[nH]c3=O)Oc3ccc4ccccc4c32)cc1OC (configuration not stated) | . | . | 3% | . | . | .
COc1ccc(-c2noc(N3CCN(c4ccc(C)cc4)C(C)C3)n2)cc1OC (configuration not stated) | ? | . | 4% | . | 16µM* | .
O=C(Nc1nc(-c2ccccc2)cs1)Nc1ccc(F)cc1F | 9.2µM* | -7 | -5% | -16 | 9.2µM* | 0
CCOc1cc(CNc2ccc3cn[nH]c3c2)ccc1OC | ? | ? | 5% | -19 | 21µM* | 17
O=c1c(N2CCN(c3ccccc3)CC2)csc2ccc(Cl)cc12 | ? | . | 2% | . | ? | .
CCOc1ccc(C(=O)CCNC(Cc2cnc[nH]2)C(=O)O)cc1 (configuration not stated) | -12% | ? | 1% | 18 | -9% | -66*
C=CCn1c(O)c(N=NC(=S)Nc2ccccc2F)c2cc(S(=O)(=O)N3CCOCC3)ccc21 | 0.73µM* | -25 | 10% | 2 | 0.73µM* | -16
